# Lamin A splicing – changes lamin A minigene splicing in HeLa cells; HeLa LMNA splicing GFP/RFP minigene ratio, 48 h; 200,000 tested, 0.01% active; Potency, µM (highest dose often 46.1 µM), inactives show at the highest dose ratio change, negative = inhibition, usual class: inhibitors; active = well fitted inhibition curve with a large enough effect in the signal ratio, with a control signal flat, not every such curve was filed as active; inconclusive = small, poorly fitted or top-dose-only effect, or effect the other way, or a change in a side signal; the % refers to the signal ratio; also: potency is read from the fitted curve at half-maximal effect
#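 Read-out is the ratio of GFP to DsRed2 object intensity, acquired by 488 nm laser-scanning cytometry on HeLa lamin A-EGFP minigene reporter cells. Compound incubation 48 hrs at 37 °C in Opti-MEM with 2% FBS; DMSO 0.5% final.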
# HPGD inh – HPGD (human) dehydrogenase inhibition; AID 894; P15428; 150,000 tested, 4.3% active; purified HPGD, NADH fluorescence kinetic, PGE2 substrate; Potency, µM, without a hit: at the highest dose activity change, negative = inhibition, usual class: inhibitors; also: potency is read from the fitted curve at half-maximal effect
# Target sequence (P15428 whole entry, looked up): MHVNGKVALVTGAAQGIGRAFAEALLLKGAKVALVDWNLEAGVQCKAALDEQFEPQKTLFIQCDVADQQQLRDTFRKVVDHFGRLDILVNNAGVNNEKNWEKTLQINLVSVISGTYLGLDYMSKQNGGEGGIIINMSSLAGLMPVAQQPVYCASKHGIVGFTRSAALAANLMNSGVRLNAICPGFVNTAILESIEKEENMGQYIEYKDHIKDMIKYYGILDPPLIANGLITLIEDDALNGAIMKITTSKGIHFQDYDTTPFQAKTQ
#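 20 nM HPGD preincubated 15 min at room temperature with compound in 50 mM Tris-HCl pH 8, 0.01% Tween 20. Started with 1 mM NAD+ and 30 uM prostaglandin E2; NADH fluorescence (360/450 nm) read 5 times over 30-s intervals, last minus first.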
# IMPase inh – membrane-permeable compound that blocks inositol monophosphatase; P97697; CHO-M1 cells, IP1 accumulation, HTRF TR-FRET ratio; inhibition (IP1 accumulation), % at 46.1 µM; 120,000 tested, under 10 active; AID 901; active = well fitted curve in the direction sought with a large enough effect in the signal ratio, not every such curve was filed as active; inconclusive = small, poorly fitted or top-dose-only effect, or a change in a side signal; inactive = no such curve, though single readings can be large or run the other way; the % refers to the signal ratio;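 also: cells stimulated with carbachol in lithium chloride buffer; plate controls were DMSO basal wells for no effect and reference inhibitor wells for full effect; higher means more IMPase inhibition seen as more IP1 and lower FRET ratio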
# Target sequence (P97697 whole entry, looked up): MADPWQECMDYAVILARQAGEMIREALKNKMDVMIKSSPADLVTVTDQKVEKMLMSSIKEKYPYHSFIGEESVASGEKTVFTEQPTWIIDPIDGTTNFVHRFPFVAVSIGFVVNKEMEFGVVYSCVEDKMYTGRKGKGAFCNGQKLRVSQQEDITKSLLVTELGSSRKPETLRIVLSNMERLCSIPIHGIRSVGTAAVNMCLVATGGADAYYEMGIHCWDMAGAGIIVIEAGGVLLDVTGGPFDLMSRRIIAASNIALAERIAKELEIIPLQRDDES
#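 Cellular IMPase inhibition is scored as a rise in cytosolic IP1, detected by competitive TR-FRET between d2-labelled IP1 and a europium anti-IP1 antibody. M1-expressing CHO cells were stimulated with carbachol for 30 min at 37C, with lithium (50 mM LiCl) present in the buffer.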
# ALDH1A1 inh – inhibitors of human aldehyde dehydrogenase 1A1; P00352; Purified ALDH1A1, NADH fluorescence, propionaldehyde substrate; Potency, µM (series often up to 75.3 µM), for the others: top-dose activity, negative = inhibition, most hits filed as inhibitors; 220,000 tested, 7.3% active;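 also: potency is read from the fitted curve at half-maximal effect; plate controls were no enzyme wells and a reference inhibitor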
# PNC assembly inh – blocks assembly of the perinucleolar compartment; PC3M PTB-GFP, PNC prevalence imaging, 16 h; hits give low values; activity change (PNC), negative = inhibition, % at 10 µM; 140,000 tested, 3.1% active; AID 2417;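 active = readout at or below -70, meaning at least 70% loss of cells showing the perinucleolar compartment, a nuclear body marking cancer cells; inconclusive = readout between -30 and a set limit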;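 also: plate controls were DMSO wells for no effect and camptothecin positive control wells for full effect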
#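 Compounds are pinned in duplicate onto adhered PC3M cells stably expressing GFP-tagged PTB and incubated 16 h at 37 C. Cells are then fixed, nuclei stained with Hoechst, and PNC-positive cells counted.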
# Luc counter – Kinase-Glo luciferase inhibition (counter-screen) | Q27757 | Kinase-Glo luciferase, ATP luminescence, 8 min | Potency, µM (doses to about 38.3 µM), without a hit: at the top dose activity change, negative = inhibition, actives largely listed as inhibitors | 200,000 tested, 0.28% active | AID 1379; active = well fitted inhibition curve with a large enough effect; inconclusive = small, poorly fitted or top-dose-only effect; also: potency is read from the fitted curve at half-maximal effect; nearly all actives have a fitted effect of over 60% in size
#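 Luminescence was the read-out, taken after 8-minute incubation at ambient temperature. Luciferase turned over luciferin with 10 uM ATP in imidazole pH 7.2 buffer containing KCl, MgCl2, Tween 20 and BSA.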
# The depositor's hits bear a star; ? = inconclusive; nt = not tested or not shown; [ ] = another dose, or the depositor's remark. An excerpt weighted towards active compounds, which were near 10% of everything screened. Unless noted, calls follow the shape of the dose curve; as a rule, active = well fitted inhibition curve with a large enough effect (not every such curve was filed as active); inconclusive = small, poorly fitted or top-dose-only effect, or another doubt; inactive = no such curve, though single readings can be large or run the other way. Unless noted, % is scaled to controls: 0 for no effect and ±100 for the full control effect.
SMILES,Lamin A splicing,HPGD inh,IMPase inh,ALDH1A1 inh,PNC assembly inh,Luc counter
CSc1ccccc1-n1nnnc1SCC(=O)Nc1cc(C)ccc1C,-19.8%,-2.5%,7.2,14.1µM*,11.3,-4.7%
O=C(CSc1ccccn1)N/N=C/c1c[nH]c2ccccc12,-10.2%[9.22 µM],nt,nt,-0.9%,nt,-4.9%
Cc1ccccc1-n1sc2cc(F)ccc2c1=O,?,nt,nt,0.562µM*,nt,-7.7%
Cc1ccc2nc(-c3cccc(N)c3)[nH]c2c1,-3.5%,?,-22.2,?,37.1,10µM*
COc1ccc(-n2c(-c3ccc(C)cc3)n[nH]c2=S)cc1,-1.5%,?,nt,-10.1%,2.1,-2.2%
Cc1cccc2c1N(C)C(=O)C2=O,nt,nt,nt,1.78µM*,nt,-3.4%
O=C(CSc1ccc(Br)cc1)Nc1ccccc1Oc1ccccc1,?,-14.3%,3.7,-5.3%,48.9,4.7%
Cn1c(-c2ccc(C(C)(C)C)cc2)n[nH]c1=S,1.8%,?,12.8,31.6µM*,-12.7,-7.9%
CCOC(=O)CSc1nc2c(sc(=S)n2-c2ccccc2)c(=O)[nH]1,5.3%,20µM*,nt,9.5%,?,4.7%
COc1ccccc1OCc1ccc(C(=O)NCc2ccco2)o1,-4.6%,-16.3%,?,-0.3%,-86.4*,3.5%
CN(C)/C=N/c1sc2c(c1C#N)CCC2,4.6%,25.1µM*,4.8,10µM*,-29.6,-5.7%
O=[N+]([O-])c1ccccc1/C=N/N1CCN(c2ccccn2)CC1,2.0%,-4.9%,6.9,-3.3%,-6.9,-0.4%
Cc1ccc(-n2c(=O)[nH]c3ncccc3c2=O)cc1,nt,nt,nt,?,nt,1.1%
CC(=O)N1CCCc2cc(S(=O)(=O)N3CCCC(C(=O)Nc4cccc(Cl)c4C)C3)ccc21 (stereo not given),-8.1%[46 µM],nt,nt,nt,nt,nt
Cc1ccc(S(=O)(=O)Oc2ccc(/C=C(/NC(=O)c3ccccc3)C(=O)NCCCC(=O)O)cc2)cc1,nt,nt,nt,2.82µM*,nt,-2.9%
O=C(O)/C=C\C(=O)Nc1ccccc1F,-5.3%,-4.1%,-0.3,35.5µM*,-119.3*,5.2%
C/C(CCC(=O)OC[C@@H]1O[C@H](C#Cc2ccccc2)C=C[C@@H]1Oc1ccc(C)cc1)=N/OC[C@@H](O)COCc1ccco1,nt,nt,nt,-0.4%[13.5 µM],nt,nt
CCN1CCCC1CNC(=O)c1ccc(-n2c(=O)c(=O)[nH]c3ccccc32)cc1 (stereo not given),nt,-5.2%,nt,5.6%,nt,-1.0%
COc1ccccc1N1C(=O)CC(Sc2nccc(C)n2)C1=O (stereo not given),-3.8%,-10.8%,13.1,0.4%,-5.3,1.9%
Cc1ccc(NC(=O)CN2C(=O)N/C(=C/c3ccc(C)o3)C2=O)cc1,-4.0%,?,7.6,12.6µM*,?,4.0%
COc1ccc(Cl)cc1NC(=O)CNCC(c1ccccc1)N(C)C (stereo not given),nt,nt,nt,?,nt,-0.5%
CC1(C)Cc2c(c(N3CCOCC3)nc3snc(Br)c23)CO1,2.5%,-13.2%,-3.9,?,-84.0*,-2.1%
Cc1ccc(S(=O)(=O)N(CCc2ccccc2)CC(=O)Nc2ccc(Br)cc2)cc1,nt,nt,0.8,nt,nt,nt
CCOC(=O)c1nnn(-c2nonc2N)c1CN(C)C1CCCCC1,0.6%,-6.7%,-1.0,2µM*,?,-3.3%
CC1CCC2(CC1)NC(=S)N(c1ccccc1)N2 (stereo not given),?,-4.1%,7.5,15.8µM*,20.8,2.2%
SMILES,Lamin A splicing,HPGD inh,IMPase inh,ALDH1A1 inh,PNC assembly inh,Luc counter
CCN1C(=O)[C@H]2[C@H]3[C@H](O)[C@H](O)C/C(=N/OC/C=C(\C)CCC=C(C)C)[C@@H]3CC[C@@H]2C1=O,nt,nt,nt,6.5%[13.5 µM],nt,nt
Cc1nn(-c2ccccc2)c(C)c1/C=N/n1c(-c2ccc(Cl)cc2)n[nH]c1=S,-20.3%,?,-0.6,?,12.0,1.2%
O=C(/C=C/c1ccc(Cl)cc1Cl)N(Cc1ccc(Cl)cc1)C1CCS(=O)(=O)C1 (stereo not given),?,-8.1%,nt,3.2%,9.4,-5.2%
Cc1cccn2c(CN(C)CC3CCCCO3)c(C(=O)N3CCCCC3)nc12 (stereo not given),nt,nt,nt,0.199µM*,nt,nt
COc1ccc(C(=O)C2C3C4COC(O4)C(=O)C3C3C=Cc4ccccc4N32)c(OC)c1 (stereo not given),nt,-20.0%,15.2,?,nt,-29.7%
CCOC(=O)c1c(C)[nH]c(CCC(=O)Nc2ccc(C)c(F)c2)c1C,-23.7%[46 µM],nt,nt,nt,nt,nt
COc1ccc(C2NC(=S)N3C(c4ccc(OC)cc4)NC(=S)N23)cc1 (stereo not given),23.6%,?,-7.7,11.2µM*,40.8,2.3%
COc1ccccc1NC(=O)CSC1=Nc2ccccc2C2=NC(Cc3ccccc3)C(=O)N12 (stereo not given),-3.7%[46 µM],nt,nt,nt,nt,nt
O=Cc1ccc(Sc2nnc(-c3ccccc3)o2)c([N+](=O)[O-])c1,?,14.1µM*,-14.5,7.94µM*,-25.4,-3.2%
CCOc1ccc(CNC(=O)c2oc3c(c2C)-c2nn(Cc4cccc(Cl)c4)cc2CC3)cc1,8.1%[46 µM],nt,nt,nt,nt,nt
Cc1cccc(Nc2nnc(SCc3cc(=O)n4cc(C)ccc4n3)s2)c1,3.4%,15.8µM*,nt,-9.3%,?,2.1%
O=C1NCN(c2ccccc2)C12CCN(c1nnnn1-c1ccccc1)CC2,-10.2%,-5.7%,4.1,22.4µM*,?,0.6%
COc1ccc(N2C(=O)CC(Sc3nc(C)cc(C)c3C#N)C2=O)cc1 (stereo not given),-6.3%,-5.2%,nt,?,16.4,2.0%
CCCOc1cccc(C2c3c(oc4cc(C)c(C)cc4c3=O)C(=O)N2CCCN2CCOCC2)c1 (stereo not given),nt,nt,-3.7,nt,nt,nt
CCC(c1nnc(SCC(=O)NCCc2ccc(Cl)cc2Cl)o1)N(C)C (stereo not given),5.3%,14.1µM*,-0.4,15.8µM*,13.2,-4.2%
Cc1cc(N2CCN(C)CC2)nc2ccc(NC(=O)Nc3ccccc3Br)cc12,-18.2%[46 µM],nt,nt,nt,nt,nt
O=C(C1COc2ccccc2O1)N1CCN(c2nc3c(F)cccc3s2)CC1 (stereo not given),-1.3%[46 µM],nt,nt,nt,nt,nt
CCOc1ccc(OCC)c(NS(=O)(=O)c2ccc(-c3coc(C)n3)cc2)c1,-26.4%[46 µM],nt,nt,nt,nt,nt
Cc1cccc(-c2ccc(C=Nc3c(C)n(C)n(-c4ccccc4)c3=O)o2)c1,6.1%,-26.6%,-9.2,11.2µM*,7.4,-1.8%
CCN1C(C)=C(C(=O)OC)C(c2ccccc2)N2C(=O)[C@](O)(C(=O)OC)CC(C#N)=C12 (stereo not given in full),nt,nt,nt,3.7%[13.5 µM],nt,nt
Cc1ccc2c(c1)C1CCCC3C1N2CC(=O)N3Cc1ccccc1 (stereo not given),-1.6%,-23.4%,0.8,22.4µM*,?,-0.4%
CCC(=O)N1CCCc2cc(S(=O)(=O)N3CCC(C(=O)Nc4ccc(C#N)cc4)CC3)ccc21,-3.6%[46 µM],nt,nt,nt,nt,nt
COc1ccc(Cl)cc1NS(=O)(=O)c1ccc(OC)c(OC)c1,-13.8%,-16.8%,-10.6,12.6µM*,0.7,3.7%
COCCn1nnnc1SCC(=O)Nc1ccc2c(c1)OCO2,-10.0%[46 µM],nt,nt,20µM*,nt,-5.1%
COc1ccc(N(CC(=O)Nc2ccc3c(c2)OCO3)S(=O)(=O)c2ccccc2)cc1,nt,nt,nt,-3.1%,nt,-0.5%

# Bioassay records from PubChem BioAssay.
